Experimental data as given in PubChem BioAssay (EPA / NIEHS).
Activity calls are given as the source filed them. How the source made its calls: active means hit-call score of the fitted dose curve at least 0.9, where 1 is the maximum; inactive means score below 0.9.

Columns and labels:
[1] = read-out: TIMP metallopeptidase inhibitor 1 (TIMP1), TIMP1 (gene 7076); experiment: BSK_hDFCGF_TIMP1: BioMAP Diversity Plus: hDFCGF Assay for TIMP metallopeptidase inhibitor 1 (TIMP1) Biomarker Activity (AID 2283062); conditions: primary human foreskin fibroblasts; actives raise or lower the signal
Method in brief: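 Human foreskin fibroblast primary cultures dosed for 24 h; secreted/surface TIMP-1 quantified by ELISA. Bidirectional curve fitting against DMSO baseline; cytotoxicity tracked in parallel cultures by SRB total-protein staining.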

[2] = read-out: Matrix Metallopeptidase 1 (MMP1), MMP1 (gene 4312); experiment: BSK_hDFCGF_MMP1: BioMAP Diversity Plus: hDFCGF Assay for Matrix Metallopeptidase 1 (MMP1) Biomarker Activity (AID 2283064); conditions: primary human foreskin fibroblasts; actives raise or lower the signal
Method in brief: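 ELISA read-out of MMP1 from human foreskin fibroblasts (primary skin cells), 24 h post-dose. Gain or loss of signal was fitted bidirectionally versus DMSO negative control; cytotoxicity was checked by SRB in parallel cultures.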

[3] = read-out: Vascular cell adhesion molecule 1 (VCAM1), VCAM1 (gene 7412); experiment: BSK_hDFCGF_VCAM1: BioMAP Diversity Plus: hDFCGF Assay for Vascular cell adhesion molecule 1 (VCAM1) Biomarker Activity (AID 2283065); conditions: primary human foreskin fibroblasts; actives raise or lower the signal
Method in brief: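 Human foreskin fibroblast primary cells dosed with chemical, VCAM-1 measured by ELISA at 24 h. Bidirectional curve fitting relative to DMSO as negative control/baseline.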

[4] = read-out: Plasminogen activator inhibitor-1 (PAI1), SERPINE1 (gene 5054); experiment: BSK_hDFCGF_PAI1: BioMAP Diversity Plus: hDFCGF Assay for Plasminogen activator inhibitor-1 (PAI1) Biomarker Activity (AID 2283066); conditions: primary human foreskin fibroblasts; actives raise or lower the signal
Method in brief: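 PAI-1 levels in human dermal foreskin fibroblasts were quantified by ELISA 24 h after dosing, with gain or loss analysed against DMSO. Overt cytotoxicity was checked by sulforhodamine B total-protein staining in parallel cultures.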

[5] = read-out: Intercellular Adhesion Molecule 1 (ICAM1), ICAM1 (gene 3383); experiment: BSK_KF3CT_ICAM1: BioMAP Diversity Plus: KF3CT Assay for Intercellular Adhesion Molecule 1 (ICAM1) Biomarker Activity (AID 2283067); conditions: primary human keratinocytes with fibroblasts; actives raise or lower the signal
Method in brief: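 Human keratinocyte–foreskin fibroblast co-culture was treated for 24 h. Cell-surface ICAM-1 was quantified by ELISA, fitted bidirectionally relative to DMSO. Cytotoxicity was checked in parallel cultures by SRB total-protein staining.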

[6] = read-out: Interferon-gamma inducible Protein 10 (IP10), CXCL10 (gene 3627); experiment: BSK_KF3CT_IP10: BioMAP Diversity Plus: KF3CT Assay for Interferon-gamma inducible Protein 10 (IP10) Biomarker Activity (AID 2283068); conditions: primary human keratinocytes with fibroblasts; actives raise or lower the signal
Method in brief: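 ELISA read-out of IP-10 after 24 h chemical dosing of human skin primary co-culture (keratinocytes, foreskin fibroblasts). Gain or loss of signal relative to DMSO, bidirectional curve fit.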

[7] = BSK_KF3CT_SRB: Viability Assessment in the BioMAP Diversity Plus: KF3CT Assay (AID 2283069); conditions: primary human keratinocytes with fibroblasts
Method in brief: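 SRB read-out at 560 nm (0.1% stain, TCA-fixed cells) gauges overt cytotoxicity in a human skin keratinocyte–fibroblast co-culture 24 h post-dosing. Signal change was fitted bidirectionally relative to DMSO control.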

[8] = read-out: Interleukin-1 alpha (IL1a), IL1A (gene 3552); experiment: BSK_KF3CT_IL1a: BioMAP Diversity Plus: KF3CT Assay for Interleukin-1 alpha (IL1a) Biomarker Activity (AID 2283070); conditions: primary human keratinocytes with fibroblasts; actives raise or lower the signal
Method in brief: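 Primary skin co-culture (keratinocytes, foreskin fibroblasts), 24 h exposure; ELISA for IL-1a; bidirectional curve fit vs DMSO.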

[9] = read-out: TIMP metallopeptidase inhibitor 2 (TIMP2), TIMP2 (gene 7077); experiment: BSK_KF3CT_TIMP2: BioMAP Diversity Plus: KF3CT Assay for TIMP metallopeptidase inhibitor 2 (TIMP2) Biomarker Activity (AID 2283071); conditions: primary human keratinocytes with fibroblasts; actives raise or lower the signal
Method in brief: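 TIMP-2 measured by ELISA at 24 h in human keratinocyte/fibroblast primary co-cultures exposed to chemicals. Both increases and decreases were fitted against DMSO. Parallel cultures were stained with SRB for total protein as an overt-cytotoxicity check.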

[10] = read-out: Transforming growth factor beta 1 (TGFb1), TGFB1 (gene 7040); experiment: BSK_KF3CT_TGFb1: BioMAP Diversity Plus: KF3CT Assay for Transforming growth factor beta 1 (TGFb1) Biomarker Activity (AID 2283072); conditions: primary human keratinocytes with fibroblasts; actives raise or lower the signal
Method in brief: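 ELISA quantifies TGF-b1 at 24 h post-dose in a primary human skin co-culture of keratinocytes and fibroblasts, with gain or loss judged against DMSO. Parallel SRB total-protein staining flags overt cytotoxicity.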

[11] = read-out: C-C motif chemokine 2 (Homo sapiens) (UniProt P13500); experiment: BSK_KF3CT_MCP1: BioMAP Diversity Plus: KF3CT Assay for Monocyte Chemoattractant Protein 1 (MCP1/CCL2) Biomarker Activity (AID 2283073); conditions: primary human keratinocytes with fibroblasts; actives raise or lower the signal
Method in brief: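 Human keratinocyte–foreskin fibroblast co-culture; MCP-1 measured by ELISA 24 h after dosing. Bidirectional fit vs DMSO; cytotoxicity tracked by SRB total protein in parallel cultures.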

[12] = read-out: Matrix Metallopeptidase 9 (MMP9), MMP9 (gene 4318); experiment: BSK_KF3CT_MMP9: BioMAP Diversity Plus: KF3CT Assay for Matrix Metallopeptidase 9 (MMP9) Biomarker Activity (AID 2283074); conditions: primary human keratinocytes with fibroblasts; actives raise or lower the signal
Method in brief: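 ELISA read-out of MMP-9 at 24 h post-dosing in a co-culture of human skin keratinocytes and foreskin fibroblasts. Gain or loss of signal was fitted in both directions against DMSO.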

[13] = read-out: urokinase plasminogen activator (uPA), PLAU (gene 5328); experiment: BSK_KF3CT_uPA: BioMAP Diversity Plus: KF3CT Assay for urokinase plasminogen activator (uPA) Biomarker Activity (AID 2283075); conditions: primary human keratinocytes with fibroblasts; actives raise or lower the signal
Method in brief: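 Skin co-culture (keratinocytes + foreskin fibroblasts), human primary; 24 h post-dose; uPA by ELISA; gain/loss fit vs DMSO baseline.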

CD40, CD40 (gene 958) = experiment: BSK_LPS_CD40: BioMAP Diversity Plus: LPS Assay for CD40 Biomarker Activity (AID 2283076); conditions: primary human HUVEC with PBMC; actives raise or lower the signal
Method in brief: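 HUVEC plus PBMC co-culture stimulated with LPS; CD40 quantified by ELISA 24 h after compound dosing. Fitting was bidirectional relative to DMSO. SRB staining of parallel cultures flagged overt cytotoxicity.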

[14] = read-out: E-selectin (Homo sapiens) (UniProt P16581); experiment: BSK_LPS_Eselectin: BioMAP Diversity Plus: LPS Assay for Eselectin Biomarker Activity (AID 2283077); conditions: primary human HUVEC with PBMC; actives raise or lower the signal
Method in brief: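 Human umbilical vein endothelial cells co-cultured with PBMC under LPS stimulation; cell-surface E-selectin measured by ELISA 24 h after dosing. Change in either direction versus DMSO, with SRB total-protein staining in parallel cultures for cytotoxicity.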

[15] = read-out: Interleukin-8 (IL8), CXCL8 (gene 3576); experiment: BSK_LPS_IL8: BioMAP Diversity Plus: LPS Assay for Interleukin-8 (IL8) Biomarker Activity (AID 2283078); conditions: primary human HUVEC with PBMC; actives raise or lower the signal
Method in brief: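 Human umbilical vein endothelial cells co-cultured with PBMC, LPS-stimulated, exposed to compound for 24 h. IL-8 quantified by ELISA; fitted in both directions against DMSO, with SRB total-protein staining of parallel cultures for cytotoxicity.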

[16] = BSK_LPS_SRB: Viability Assessment in the BioMAP Diversity Plus: LPS Assay (AID 2283079); conditions: primary human HUVEC with PBMC;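 further: total protein by sulforhodamine B absorbance as a cytotoxicity measure; measured one day after compound addition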
Method in brief: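 Co-culture of human umbilical vein endothelial cells and PBMC, read 24 h after dosing. Total protein by 0.1% SRB staining after 10% TCA fixation, absorbance at 560 nm; bidirectional fit against DMSO.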

[17] = read-out: Interleukin-1 alpha (IL1a), IL1A (gene 3552); experiment: BSK_LPS_IL1a: BioMAP Diversity Plus: LPS Assay for Interleukin-1 alpha (IL1a) Biomarker Activity (AID 2283080); conditions: primary human HUVEC with PBMC; actives raise or lower the signal
Method in brief: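 Human umbilical vein endothelial cells co-cultured with PBMC and stimulated with LPS; IL-1a measured by ELISA 24 h after dosing. Bidirectional fitting against DMSO; cytotoxicity checked by SRB staining in parallel cultures.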

[18] = read-out: Monocyte Chemoattractant Protein-1 (MCP1), CCL2 (gene 6347); experiment: BSK_LPS_MCP1: BioMAP Diversity Plus: LPS Assay for Monocyte Chemoattractant Protein-1 (MCP1) Biomarker Activity (AID 2283081); conditions: primary human HUVEC with PBMC; actives raise or lower the signal
Method in brief: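 Human umbilical vein endothelial cells co-cultured with PBMC, LPS-stimulated; secreted MCP-1 measured by ELISA 24 h after compound addition. Bidirectional curve fitting against DMSO baseline; SRB total-protein staining in parallel cultures for cytotoxicity.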

[19] = read-out: Monokine induced gamma interferon (MIG), CXCL9 (gene 4283); experiment: BSK_hDFCGF_MIG: BioMAP Diversity Plus: hDFCGF Assay for Monokine induced gamma interferon (MIG) Biomarker Activity (AID 2283063); conditions: primary human foreskin fibroblasts; actives raise or lower the signal
Method in brief: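 MIG/CXCL9 measured by ELISA 24 h after dosing primary human skin fibroblasts. Activity fitted in both directions against DMSO controls. Cytotoxicity was checked in parallel cultures by SRB staining read at 560 nm.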

Measured: AC50

E-selectin (Homo sapiens), sequence (P16581 whole entry, looked up): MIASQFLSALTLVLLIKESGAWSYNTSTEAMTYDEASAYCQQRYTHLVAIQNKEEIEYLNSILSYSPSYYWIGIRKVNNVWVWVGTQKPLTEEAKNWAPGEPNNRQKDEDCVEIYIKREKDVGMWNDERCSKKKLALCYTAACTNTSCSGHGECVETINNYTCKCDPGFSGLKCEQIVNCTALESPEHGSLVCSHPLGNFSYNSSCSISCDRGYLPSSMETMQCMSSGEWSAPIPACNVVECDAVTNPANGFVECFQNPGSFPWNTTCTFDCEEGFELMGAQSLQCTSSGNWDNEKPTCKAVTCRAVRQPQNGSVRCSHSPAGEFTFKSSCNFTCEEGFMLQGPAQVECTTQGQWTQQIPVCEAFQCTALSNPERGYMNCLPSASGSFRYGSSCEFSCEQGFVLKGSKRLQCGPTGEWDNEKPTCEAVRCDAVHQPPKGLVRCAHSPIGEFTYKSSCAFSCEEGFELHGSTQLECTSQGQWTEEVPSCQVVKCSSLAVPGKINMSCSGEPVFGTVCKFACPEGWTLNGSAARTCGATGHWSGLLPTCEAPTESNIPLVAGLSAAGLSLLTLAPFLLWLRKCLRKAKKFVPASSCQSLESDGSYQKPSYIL

Cc1nc(-c2ccc3c(c2)CCN(CCC2CCC(NC(=O)/C=C/c4ccc(F)cc4)CC2)CC3)no1 (centres undefined)
active: CD40, CD40 (gene 958) 3.86 µM | [15] 6.69 µM
not listed: [19]
inactive: all other assays above

CCOC(=O)CCC(=O)OCC
inactive: all assays above
